# Bioassay records deposited in PubChem by Broad Institute.
# This excerpt belongs to a sample that is enriched for hits.
# IDE exosite inh – insulin-degrading enzyme (human) exo-site inhibition; P14735; purified IDE, FL-6b probe fluorescence polarization; active compounds read low; z-score at 20 µM; hit rate 6.3% among 17,000; AID 1259349;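 active = z-score of -3 or lower, meaning strong loss of probe binding signal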;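 note: His-tagged human IDE residues 42-1019 made in E. coli with 30 nM FL-6b probe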
# Numbers without * were called inactive; ! = a repeat was not active.
SMILES,IDE exosite inh
O=C(c1ccccc1)N1CC(=O)N2[C@H](CO)[C@@H](c3ccc(/C=C/c4ccccc4)cc3)[C@@H]2C1,-1.6
C/C=C/c1ccc([C@H]2[C@@H](CO)N(CCC(F)(F)F)[C@@H]2CNC(=O)C2CCC2)cc1,1.5
N#C[C@H]1[C@H](c2ccc(-c3ccccc3F)cc2)[C@@H](CO)N1C(=O)C1CC1,-4.5*
CC(C)NC(=O)N1CCCCN2[C@H](CO)[C@@H](c3ccc(C#Cc4ccccc4F)cc3)[C@@H]2C1,-0.26
COCC(=O)N1CCC2(CC1)CN(C(=O)c1ccccn1)[C@@H](CO)c1c2c2ccc(OC)cc2n1C,-1.2
CC[C@@H]1C/C=C\C[C@@H](c2ccccc2)NC(=O)CCC(=O)N1,-0.53
O=C(c1ccncc1)N1CC(=O)N2[C@H](C1)[C@@H](c1ccc(-c3ccccc3F)cc1)[C@@H]2CO,-7.4*
COc1ccccc1NC(=O)N1CCCCN2[C@H](CO)[C@H](c3ccc(C#Cc4ccccc4)cc3)[C@H]2C1,-0.26
O=C(c1ccc2c(c1)OCO2)N1CC(=O)N2[C@H](C1)[C@H](c1ccc(C#Cc3ccccc3)cc1)[C@@H]2CO,-3.5*
O=S(=O)(c1ccccc1F)N1CCCCN2[C@H](CO)[C@H](c3ccc(-c4ccccc4)cc3)[C@H]2C1,1.9
O=C(C1CCC1)N1CC(=O)N2[C@H](C1)[C@H](c1ccc(-c3cccnc3)cc1)[C@@H]2CO,0.94
O=C1CNC[C@H]2[C@@H](c3ccc(C#CC4CCCCC4)cc3)[C@@H](CO)N12,0.68
CCS(=O)(=O)Nc1ccc2c(c1)C(=O)N(C)[C@@H]1CC[C@H](CC(=O)NCc3ccc(OC)cc3)O[C@H]1CO2,0.06
COc1ccc(C#Cc2ccc([C@H]3[C@@H](CO)N4C(=O)CN(C(=O)C5CCOCC5)C[C@H]34)cc2)cc1,-1.4
O=C(NC1CCCC1)N1CCCCN2[C@H](C1)[C@H](c1ccc(-c3ccncc3)cc1)[C@@H]2CO,2.9
CCCC#Cc1ccc([C@H]2[C@H](CO)N3CCCCN(Cc4cncnc4)C[C@@H]23)cc1,2.3
COCC#Cc1ccc([C@H]2[C@H]3CN(C(=O)CN4CCOCC4)CC(=O)N3[C@H]2CO)cc1,0.023
N#C[C@@H]1[C@H](c2ccc(-c3ccccc3F)cc2)[C@@H](CO)N1C(=O)C1CC1,-0.081
COc1cccc(-c2ccc([C@H]3[C@H]4CN(C(=O)NC(C)C)CCCCN4[C@H]3CO)cc2)c1,-10*
O=S(=O)(c1ccccc1F)N1CCCCN2[C@@H](CO)[C@@H](c3ccc(-c4ccncc4)cc3)[C@@H]2C1,2
Cc1ccc(-c2ccc([C@H]3[C@@H](CO)N4C(=O)CN(C(=O)CN5CCOCC5)C[C@@H]34)cc2)cc1,-0.81
COc1ccccc1-c1ccc([C@@H]2[C@H](CO)N3CCCCN(C(=O)c4cccnc4)C[C@@H]23)cc1,-4.1*
Cc1noc(C)c1C(=O)N(C)C[C@H]1OCc2ccccc2-c2ccccc2C(=O)N([C@@H](C)CO)C[C@H]1C,0.34
COc1ccc2c3c([nH]c2c1)[C@@H](CO)N(C(=O)CN1CCOCC1)CC31CCN(CC2CCCC2)CC1,-0.27
O=C(CC1CC1)N1CC(=O)N2[C@H](CO)[C@@H](c3ccc(C#Cc4cccc(F)c4)cc3)[C@H]2C1,-2.1
SMILES,IDE exosite inh
CC(C)NC(=O)N1CCCCN2[C@H](C1)[C@@H](c1ccc(C#Cc3ccccc3F)cc1)[C@@H]2CO,-5.2*
COc1ccc(-c2ccc([C@H]3[C@H]4CN(C(=O)NC(C)C)CCCCN4[C@H]3CO)cc2)cc1,-11*
CCCC#Cc1ccc([C@@H]2[C@@H](CO)N3C(=O)CN(C(=O)Cc4cccnc4)C[C@@H]23)cc1,-1.6
Cc1cccc(-c2ccc([C@H]3[C@@H](CO)N4C(=O)CN(C(=O)Cc5ccccn5)C[C@@H]34)cc2)c1,-11*
Cc1nc(N2[C@@H](C#N)[C@@H](c3ccccc3)[C@@H]2CO)sc1C,0.64
COCC(=O)N1CC(=O)N2[C@@H](CO)[C@H](c3ccc(-c4ccccc4)cc3)[C@@H]2C1,-0.89
CCS(=O)(=O)Nc1ccc2c(c1)C(=O)N(C)[C@@H]1CC[C@@H](CC(=O)NCCCN3CCOCC3)O[C@H]1CO2,-0.59
Cc1ccccc1-c1ccccc1[C@@H]1[C@H](C#N)N(C(=O)c2cccc(F)c2)[C@H]1CO,4
CO[C@H]1CC[C@@H]2CCOc3ccc(C#N)cc3C(=O)N(C)[C@@H](C)C(=O)N(C)C[C@H]1O2,0.89
CC(C)C#Cc1ccc([C@H]2[C@H]3CN(C(=O)Cc4cccnc4)CC(=O)N3[C@H]2CO)cc1,3.7
COc1cccc(C(=O)Nc2ccc3c(c2)C(=O)N(C)[C@H]2CC[C@@H](CC(=O)NCc4ccc(F)cc4)O[C@@H]2CO3)c1,-6.2*
Cc1ccccc1-c1ccc([C@H]2[C@H]3CN(C(=O)NC4CCCC4)CC(=O)N3[C@H]2CO)cc1,-12*
O=C(Nc1ccc2c(c1)[C@@H]1C[C@H](CC(=O)N3CCc4ccccc4C3)O[C@@H](CO)[C@@H]1O2)c1ccc2c(c1)OCO2,1.2
CCCNC(=O)N1[C@H](C#N)[C@H](c2ccc(C#Cc3ccc(F)cc3)cc2)[C@@H]1CO,2.2
O=C(C1CCOCC1)N1CC2(C1)[C@H](c1ccccc1)[C@@H](CO)N2Cc1ccccc1F,1.3
O=C(CC1CC1)N1CC(=O)N2[C@@H](CO)[C@H](c3ccc(C#Cc4ccc(F)cc4)cc3)[C@@H]2C1,-0.63
COc1ccc(-c2ccc([C@H]3[C@@H](CO)N4CCCCN(CC5CCOCC5)C[C@H]34)cc2)cc1,-0.35
COc1ccc(-c2ccc([C@H]3[C@H](C#N)N(C(=O)NC4CCCCC4)[C@H]3CO)cc2)cc1,4.5
O=S(=O)(c1ccc(F)cc1)N1CCCCN2[C@H](C1)[C@@H](c1ccc(-c3ccccc3)cc1)[C@@H]2CO,2.4
O=C(Nc1cccc(F)c1)N1[C@@H]2CNC[C@H]1C2c1ccc(-c2cccnc2)cc1 (stereo partly specified),-2
O=C(NC[C@@H]1[C@@H](c2ccccc2)[C@@H](CO)N1C(=O)Cc1cccnc1)C1CC1,1.2
O=C([C@H]1N[C@H]2c3ccc(/C=C/c4ccccc4)c(=O)n3C[C@H]2[C@@H]1CO)N1CCCCC1,0.17
Cc1ccc(-c2ccc([C@@H]3[C@H]4CN(C(=O)CN5CCOCC5)CC(=O)N4[C@H]3CO)cc2)cc1,-2.1
C[C@@H]1CC=CC[C@H](c2ccccc2)NC(=O)[C@H](C)N(C)C(=O)c2ccccc2O1 (mixture of isomers),0.44
COc1ccc2c3c(n(C)c2c1)[C@@H](CO)N(Cc1ccc(Cl)cc1)CC31CN(C(=O)NC(C)C)C1,0.21
C/C=C/c1ccc([C@H]2[C@@H](CO)N3CCCCN(C(=O)C4CCCC4)C[C@@H]23)cc1,0.34
OC[C@H]1[C@H](c2ccc(-c3ccccc3F)cc2)[C@@H]2CN(Cc3cncnc3)CCCCN12,2.2
